Only some compounds are listed: those with a hit (about 4.7% of all), similar ones and a draw of the others.
D1 potentiator – human D1 dopamine receptor positive modulation; P21728; HEK293 TREx D1 cells, calcium flux, dopamine EC20 potentiation; potentiation, % at 10 µM; 360,000 tested, 0.036% active; in the data active = potentiation above about 30%
Target sequence (P21728 whole entry, looked up): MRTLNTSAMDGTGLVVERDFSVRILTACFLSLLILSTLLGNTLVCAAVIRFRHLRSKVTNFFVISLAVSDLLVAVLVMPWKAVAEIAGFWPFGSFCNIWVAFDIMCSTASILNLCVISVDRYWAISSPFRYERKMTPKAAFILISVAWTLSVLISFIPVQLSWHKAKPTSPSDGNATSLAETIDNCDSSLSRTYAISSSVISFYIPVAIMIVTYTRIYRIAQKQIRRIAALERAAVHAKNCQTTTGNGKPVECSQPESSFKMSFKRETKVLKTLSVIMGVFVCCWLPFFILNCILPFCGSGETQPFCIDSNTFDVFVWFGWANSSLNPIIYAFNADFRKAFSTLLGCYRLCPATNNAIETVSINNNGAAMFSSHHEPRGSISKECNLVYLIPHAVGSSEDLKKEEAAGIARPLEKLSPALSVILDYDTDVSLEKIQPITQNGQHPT
TRHR ag – activates the human TRH receptor | P34981 | 360,000 tested, 0.18% active | TRHR cells, calcium flux fluo-8, FDSS agonist mode | activation, % at 2 µM | AID 493084
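Read-out: compound-evoked intracellular calcium rise in TRHR cells, fluo-8 dye, kinetic FDSS fluorescence at 1 s/cycle following a 10-cycle baseline. Cells cultured overnight before dye loading (30 min–1.5 h, RT).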
TRHR enhancer – allosterically enhances the human TRH receptor; enhancement, % at 2 µM; TRHR cells, fluo-8 calcium fluorescence, EC20 TRH enhancement; 360,000 tested, 0.66% active; P34981; in the data active = enhancement above about 30%
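TRHR-expressing cells loaded with fluo-8 calcium dye were read kinetically (ex 480/em 530) during compound addition, then stimulated with an EC20 of TRH (10 nM final). Enhancement of the Gq-mediated intracellular calcium response was scored.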
D1 agonist – activates the human D1 dopamine receptor; P21728; activation, % at 2 µM; HEK293 T-REx D1 cells, calcium flux, agonist mode; 360,000 tested, 1% active
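Inducible HEK293 T-REx D1 cells, force-coupled to calcium signalling, were plated at 4000 cells/well with tetracycline and held overnight at 30 C. After no-wash calcium dye loading, compound-evoked calcium rise over 180 s flagged agonists.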
D1 antag – blocks dopamine activation of the human D1 receptor | P21728 | HEK293 TREx D1 cells, calcium flux, dopamine EC80; stronger effect = lower value | activity change, negative = inhibition, % at 10 µM | 360,000 tested, 3.2% active; in the data active = activity change below about -30%
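Tetracycline-induced HEK293 Trex D1 cells, force-coupled to calcium, dye-loaded; compounds added and read 180 s, then EC80 dopamine added and calcium flux tracked kinetically another 180 s.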
Numbers stand for hits; – = inactive; · = no result given; ! = not confirmed by another sample. Cut-off read from the data, not from the text of the source, unless noted: active = activation above about 30%; inactive = the rest.

SMILES	D1 potentiator	TRHR ag	TRHR enhancer	D1 agonist	D1 antag
CCOc1ccc(NC(=O)CN2C(=O)C(c3ccccc3)=NC23CCC(C)CC3)cc1 (stereo not given)	–	–	–	–	–
CCCCn1c(=N)n(CC(O)COc2ccc(C)cc2)c2ccccc21 (stereo not given)	–	–	–	–	–
Cc1ccc(CN2CCN(CC(=O)NC(C)c3ccc4c(c3)OCCO4)C2=O)cc1 (stereo not given)	·	–	–	44.4	–
Cc1ccc(CNC(=O)c2ccc3c(c2)N(Cc2ccccc2F)C(=O)c2ccccc2S3(=O)=O)cc1	–	–	–	–	–
COc1ccc(OC)c(CCNC(=O)CN2C(=O)COc3ccc(S(=O)(=O)N4CCC(C)CC4)cc32)c1	–	–	–	–	–
CC(=O)Nc1ccc(S(=O)(=O)N2CCC(C(=O)NCCC(=O)Nc3nccs3)CC2)cc1	–	–	–	–	–
CCCCN(CC)C(=O)c1nn(C)c2c1CSc1ccccc1-2	–	–	–	–	–
Cc1ccc(-n2c(=O)c3c(c4cc(C)ccc4n3C)n(CC(=O)Nc3cc(C)cc(C)c3)c2=O)cc1	–	–	–	–	–
CCCS(=O)(=O)c1ncc(Cl)c(C(=O)N(Cc2ccccc2)Cc2ccco2)n1	–	–	–	–	-43
Cc1cccc(C(=O)NC(=S)Nc2ccccc2C(F)(F)F)c1	–	–	32	–	–
COc1ccc(CNCc2c(C(=O)O)c(C)n(Cc3ccccc3C)c2C)c(OC)c1	–	–	–	–	–
C=CCn1c(SCc2ccc(OC)cc2)nnc1-c1cccnc1	–	–	–	–	–
CCOC(=O)C1(CCOc2ccccc2)CCN(Cc2cccc(OC)c2O)CC1	–	–	–	–	-45
Cc1nn(-c2cc(C(F)(F)F)ccc2Cl)c2nc(C(Cl)(Cl)Cl)[nH]c(=O)c12	–	–	–	–	-38
COc1ccccc1CNS(=O)(=O)c1cnc(N)nc1	–	–	–	–	–
O=C(CCC(=O)OCC(=O)c1ccccc1)Nc1cccc(Cl)c1	–	–	–	–	–
O=[N+]([O-])c1ccc(N2CCN(Cc3cccc([N+](=O)[O-])c3)CC2)cc1	–	–	–	–	-40
O=C(c1cccc2ccccc12)C1CCCN(C(=O)CCN2CCCO2)C1 (stereo not given)	–	–	38	–	–
CC(C)[C@H](NC(=O)C1CCN(S(=O)(=O)c2ccccc2)CC1)C(=O)NCc1ccncc1	–	–	–	–	–
Cc1ccc2[nH]c(=O)c(CN(CCCN(C)C)C(=S)NCCc3ccccc3)cc2c1	–	–	–	–	–
C/C(O)=c1/ccc2cccc3nc(C)nc1c23	–	–	–	47	–
COc1ccc(-c2nc(CS(=O)(=O)CC(=O)NCCCN3CCN(C)CC3)c(C)o2)cc1	–	–	–	–	-38.3
O=C(O)CSc1nc2ccc(NC(=O)COc3ccc(Cl)cc3)cc2s1	–	–	–	–	–
Cc1ccc(S(=O)(=O)CC2CSc3nnc(C)c(=O)n32)cc1 (stereo not given)	–	–	–	–	–
COc1ccc(Cl)cc1N/C(N)=N/c1nc(C)cc(C)n1	–	–	–	–	-70
SMILES	D1 potentiator	TRHR ag	TRHR enhancer	D1 agonist	D1 antag
C/C(=N\NC(=O)C(O)c1ccccc1)c1ccc(Br)s1 (stereo not given)	–	–	37.5	–	–
COc1ccc(CCNC(=O)Cn2cnc3sc(C)c(-c4ccc(F)cc4)c3c2=O)cc1OC	–	–	–	33.9	·
CC(C)CC(=O)Nc1c(C(=O)N2CCN(c3ccccc3F)CC2)oc2ccccc12	–	–	–	–	–
CCc1ccc(S(=O)(=O)c2cnc3ccc(OC)cc3c2N2CCCC(C)C2)cc1 (stereo not given)	–	–	–	–	-56.1
COc1ccc(OC)c(NC(=O)CN2C(=O)NC3(CCCc4ccccc43)C2=O)c1 (stereo not given)	–	–	–	–	–
Cc1ccccc1C(=O)Nc1ccc(C(=O)NNC(=O)CCCOc2ccc(Cl)cc2Cl)cc1	–	–	–	–	-39.1
O=C(Nc1ccc(N2CCCC2)c(Cl)c1)c1cccs1	–	–	–	–	-31.7
NC(=O)c1ccccc1	–	–	–	–	-98.8
Cc1cccc(C(=O)Nc2cccc(OCc3cc(=O)n4c(C)csc4n3)c2)c1	–	–	–	–	–
COc1ccc(CN2CC(C(=O)NCCc3ccc(C)cc3)CC2=O)cc1 (stereo not given)	–	–	–	–	-47
CCOC(=O)C(Cc1cc(C(C)=O)ccc1OC(C)C)C(=O)OCC	–	–	–	–	-34
Cc1ccccc1Cc1ccc(Cl)nn1	–	–	–	–	-44
Cc1cc[n+](CC[n+]2ccc(C)cc2)cc1	–	–	–	–	–
CC(Sc1nc(=O)cc(N)n1CCc1ccccc1)C(=O)Nc1ccc(Cl)cc1 (stereo not given)	–	–	–	–	-33.4
COc1ccc(CCC(=O)NCc2ccc3c(c2)CCN3C(=O)c2ccc(Cl)cc2)cc1	–	–	–	–	-34.9
Cc1ccc(-c2nn(-c3ccc(F)cc3F)c3c2cnc2c(F)cccc23)cc1	–	–	–	–	–
COC(=O)C(/C=N/OCc1ccc([N+](=O)[O-])cc1)NC(=O)c1ccccc1 (stereo not given)	–	–	–	30	–
CCOc1ccc(Nc2cc(C)nc(N3CCOCC3)n2)cc1	–	–	–	–	–
Cc1nn(CC(=O)NCC(C)c2ccccc2)c(=O)c2cccn12 (stereo not given)	–	–	–	–	–
COc1ccccc1CNC(=O)C1CCN(C2=NS(=O)(=O)C(c3ccc(C)c(C)c3)=C2C)CC1	–	–	–	–	–
CCOC(=O)C1CCCN(C(=O)Cn2ncn3c(cc4sc(CC)cc43)c2=O)C1 (stereo not given)	–	–	–	–	–
O=[S+]([O-])(c1c(F)cccc1F)N1CCN([S+](=O)([O-])c2c(F)c(F)c(F)c(F)c2F)CC1	–	–	–	–	–
Cc1ccc(S(=O)(=O)Nc2ccc3c(c2)CCCN3C(=O)c2cccs2)cc1	–	–	–	–	–
CCOP(=O)(OCC)c1nc(-c2ccc(Cl)cc2Cl)oc1N1CCCCC1	–	–	–	–	–
Clc1cccc2c3c([nH]c12)CCNC3	–	–	–	–	–
SMILES	D1 potentiator	TRHR ag	TRHR enhancer	D1 agonist	D1 antag
CCN(CC)S(=O)(=O)c1nnc(NC(=O)c2ccc(C(C)C)cc2)s1	–	–	–	–	–
CCOC(=O)C1C(=O)NC(N2CCN(Cc3ccccc3)CC2)=NC1c1ccccc1 (stereo not given)	–	–	–	–	–
COc1ccc(-c2noc(CSc3nc(N)cc(=O)[nH]3)n2)cc1OC	–	–	–	–	–
O=C(COc1ccc(F)cc1)NCc1ccc2c(c1)CCN2C(=O)c1ccc(F)cc1	–	–	–	–	–
COc1cccc(CNC(=O)CN(c2ccc(C(C)C)cc2)S(=O)(=O)c2c(C)n[nH]c2C)c1	–	–	–	–	–
CC(=O)Nc1ccc(S(=O)(=O)N2CCC(C(=O)Nc3nccs3)CC2)cc1	–	–	–	–	-39
